Measured values as given in PubChem BioAssay AID1159580 (chemical genetic matrix, 2015).
The whole screen tested about 5,500 compounds, of which about 2,000 (36%) were called active. About 18% were inconclusive and are not listed. No stated cut-off is given here; in the data, active means normalized growth mostly below about 0.91 (no sharp cut-off); inconclusive means no clear call, values can overlap the other calls; inactive means mostly above about 0.92. Some of the results follow.

Assay: chemical genetic growth profiling, strain panel (AID 1159580);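 further: tested at 20 µM; growth read once vehicle control cultures reached saturation at 30 °C; 1 = growth at the plate median or of vehicle wells; lower values mean less growth of the strain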
Details: growth OD

Measured: normalized growth

CCN(CC)CCOc1ccc2c(c1)C(=O)c1cc(OCCN(CC)CC)ccc1-2
inactive: S. cerevisiae deletion strains, locus YJR075W, strain HOC1, hits give low values 0.998 | S. cerevisiae deletion strains, locus YKL009W, strain mrt4, hits give low values 0.973 | S. cerevisiae deletion strains, locus YKL068W, hits give low values 0.975 | S. cerevisiae deletion strains, locus YKL085W, strain MDH1 (second series), hits give low values 1.02 | S. cerevisiae deletion strains, locus YKL085W, strain MDH1, hits give low values 1.02 | S. cerevisiae deletion strains, locus YKL160W, strain elf1, hits give low values 0.96 | S. cerevisiae deletion strains, locus YKL190W, strain CNB1, hits give low values 0.991 | S. cerevisiae deletion strains, locus YKR001C, strain vps1, hits give low values 0.986 | S. cerevisiae deletion strains, locus YKR026C, strain gcn3, hits give low values 0.98 | S. cerevisiae deletion strains, locus YKR091W, strain srl3, hits give low values 0.982 | S. cerevisiae deletion strains, locus YLL001W, strain dnm1, hits give low values 1.01 | S. cerevisiae deletion strains, locus YLL026W, hits give low values 0.992 | S. cerevisiae deletion strains, locus YLL041C, strain sdh2, hits give low values 0.998 | S. cerevisiae deletion strains, locus YLR027C, strain aat2, hits give low values 0.996 | S. cerevisiae deletion strains, locus YLR039C, strain RIC1, hits give low values 0.963 | S. cerevisiae deletion strains, locus YLR058C, strain SHM2, hits give low values 0.994 | S. cerevisiae deletion strains, locus YLR102C, strain apc9, hits give low values 0.975 | S. cerevisiae deletion strains, locus YLR113W, strain HOG1, hits give low values 0.988 | S. cerevisiae deletion strains, locus YLR221C, strain rsa3, hits give low values 0.993 | S. cerevisiae deletion strains, locus YLR258W, strain gsy2, hits give low values 0.979 | S. cerevisiae deletion strains, locus YLR262C, strain YPT6 (second series), hits give low values 1.05 | S. cerevisiae deletion strains, locus YLR262C, strain YPT6, hits give low values 0.96 | S. cerevisiae deletion strains, locus YLR268W, strain sec22, hits give low values 0.984 | S. cerevisiae deletion strains, locus YLR320W, strain mms22, hits give low values 0.995 | S. cerevisiae deletion strains, locus YLR330W, strain CHS5, hits give low values 0.988 | S. cerevisiae deletion strains, locus YLR342W, strain FKS1 (second series), hits give low values 1.01 | S. cerevisiae deletion strains, locus YLR342W, strain FKS1, hits give low values 0.981 | S. cerevisiae deletion strains, locus YLR357W, strain rsc2, hits give low values 0.963 | S. cerevisiae deletion strains, locus YLR370C, strain arc18, hits give low values 0.987 | S. cerevisiae deletion strains, locus YLR371W, strain rom2, hits give low values 0.961 | S. cerevisiae deletion strains, locus YLR384C, strain iki3, hits give low values 0.984 | S. cerevisiae deletion strains, locus YLR418C, strain cdc73, hits give low values 1.06 | S. cerevisiae deletion strains, locus YML016C, strain PPZ1, hits give low values 0.995 | S. cerevisiae deletion strains, locus YML032C, strain rad52, hits give low values 0.968 | S. cerevisiae deletion strains, locus YML120C, strain ndi1, hits give low values 0.985 | S. cerevisiae deletion strains, locus YML124C, strain tub3, hits give low values 0.987 | S. cerevisiae deletion strains, locus YMR058W, strain fet3, hits give low values 0.994 | S. cerevisiae deletion strains, locus YMR078C, strain ctf18, hits give low values 0.978 | S. cerevisiae deletion strains, locus YMR125W, strain sto1, hits give low values 0.978 | S. cerevisiae deletion strains, locus YMR129W, hits give low values 0.982 | S. cerevisiae deletion strains, locus YMR205C, strain PFK2, hits give low values 0.969 | S. cerevisiae deletion strains, locus YMR223W, strain ubp8, hits give low values 0.982 | S. cerevisiae deletion strains, locus YMR231W, strain pep5, hits give low values 0.99 | S. cerevisiae deletion strains, locus YMR263W, strain SAP30, hits give low values 1 | S. cerevisiae deletion strains, locus YMR307W, strain GAS1, hits give low values 1.09 | S. cerevisiae deletion strains, locus YNL067W, strain RPL9B, hits give low values 0.999 | S. cerevisiae deletion strains, locus YNL071W, strain lat1, hits give low values 0.988 | S. cerevisiae deletion strains, locus YNL128W, strain TEP1, hits give low values 0.987 | S. cerevisiae deletion strains, locus YNL153C, strain GIM3, hits give low values 1.01 | S. cerevisiae deletion strains, locus YNL183C, strain NPR1, hits give low values 0.939 | S. cerevisiae deletion strains, locus YNL209W, strain ssb2, hits give low values 0.976 | S. cerevisiae deletion strains, locus YNL233W, strain BNI4, hits give low values 1.02 | S. cerevisiae deletion strains, locus YNL248C, strain rpa49, hits give low values 0.98 | S. cerevisiae deletion strains, locus YNL250W, strain rad50, hits give low values 0.983 | S. cerevisiae deletion strains, locus YNL271C, strain bni1, hits give low values 0.993 | S. cerevisiae deletion strains, locus YNL298W, strain CLA4, hits give low values 0.971 | S. cerevisiae deletion strains, locus YNL307C, strain MCK1, hits give low values 0.975 | S. cerevisiae deletion strains, locus YNL322C, strain KRE1 (second series), hits give low values 0.96 | S. cerevisiae deletion strains, locus YNL322C, strain KRE1, hits give low values 0.983 | S. cerevisiae deletion strains, locus YNR049C, strain mso1, hits give low values 0.968 | S. cerevisiae deletion strains, locus YNR052C, strain pop2, hits give low values 0.975 | S. cerevisiae deletion strains, locus YOL006C, strain TOP1, hits give low values 1.02 | S. cerevisiae deletion strains, locus YOL012C, strain htz1 0.871 | S. cerevisiae deletion strains, locus YOL147C, strain pex11, hits give low values 0.992 | S. cerevisiae deletion strains, locus YOR001W, strain rrp6, hits give low values 0.988 | S. cerevisiae deletion strains, locus YOR061W, strain CKA2, hits give low values 0.994 | S. cerevisiae deletion strains, locus YOR069W, strain VPS5, hits give low values 0.996 | S. cerevisiae deletion strains, locus YOR070C, strain gyp1, hits give low values 0.989 | S. cerevisiae deletion strains, locus YOR080W, strain dia2, hits give low values 0.983 | S. cerevisiae deletion strains, locus YOR083W, strain WHI5, hits give low values 0.968 | S. cerevisiae deletion strains, locus YOR106W, strain vam3, hits give low values 0.944 | S. cerevisiae deletion strains, locus YOR136W, strain idh2, hits give low values 0.985 | S. cerevisiae deletion strains, locus YOR144C, strain elg1, hits give low values 0.97 | S. cerevisiae deletion strains, locus YOR184W, strain ser1, hits give low values 0.976 | S. cerevisiae deletion strains, locus YOR231W, strain MKK1, hits give low values 0.985 | S. cerevisiae deletion strains, locus YOR265W, strain rbl2, hits give low values 0.976 | S. cerevisiae deletion strains, locus YOR270C, strain vph1, hits give low values 1.07 | S. cerevisiae deletion strains, locus YOR290C, strain snf2, hits give low values 0.964 | S. cerevisiae deletion strains, locus YOR316C, strain cot1, hits give low values 0.995 | S. cerevisiae deletion strains, locus YPL051W, strain arl3, hits give low values 0.97 | S. cerevisiae deletion strains, locus YPL055C, strain LGE1, hits give low values 1.02 | S. cerevisiae deletion strains, locus YPL078C, strain atp4, hits give low values 0.981 | S. cerevisiae deletion strains, locus YPL106C, strain sse1, hits give low values 0.979 | S. cerevisiae deletion strains, locus YPL240C, strain hsp82, hits give low values 0.996 | S. cerevisiae deletion strains, locus YPL241C, strain CIN2, hits give low values 0.971 | S. cerevisiae deletion strains, locus YPL256C, strain CLN2, hits give low values 0.979 | S. cerevisiae deletion strains, locus YPR119W, strain clb2, hits give low values 0.988 | S. cerevisiae deletion strains, locus YPR141C, strain kar3, hits give low values 0.989 | S. cerevisiae deletion strains, locus YPR163C, strain tif3, hits give low values 0.97 | S. cerevisiae deletion strains, locus YPR167C, strain met16, hits give low values 1 | S. cerevisiae deletion strains, strain wtn01, hits give low values 0.993 | S. cerevisiae strains, strain wild type, hits give low values 0.995
